Drawing on the supplement of paper PMC10646978, this text covers NF-kB reporter, IRF reporter and viability score for 14 compounds.

Holding throughout (settings): modulator concentration 10 µM
The subject of test [1] is RAW-Dual (murine macrophage reporter line). In words: NF-kB reporter (SEAP) activity fold change vs agonist alone; higher = enhanced NF-kB activity. The gist of the method:
(§1)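 RAW-Dual murine macrophage reporter cells were seeded at 50 000 per well in 384-well plates and pre-incubated 1 hour at 37 °C with compound pin-transferred to 10 μM final. After 1 hour, a PRR agonist was added and cells incubated overnight. Supernatant NF-κB (SEAP, QUANTI-Blue, 620 nm absorbance) and IRF (Lucia luciferase, QUANTI-Luc, luminescence) signals were divided by the mean agonist-only control on the same plate to give fold change. Two replicate plates were averaged, with errors by propagation.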

Test [2] shares this test system. Nature of the test: IRF reporter (Lucia luciferase) activity fold change vs agonist alone; higher = enhanced IRF activity. The gist of the method:
as §1

Test [3] shares this test system. In words: viability score (confluency relative to resting cells, overnight) (fraction); higher = more viable, active = viable (0.7 or more). The gist of the method: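 RAW-Dual macrophages in 384-well plates were treated overnight with compound at 10 μM final. IncuCyte imaging recorded confluency, and IncuCyte software built two confluency masks across every imaged well. The viability score expresses confluency relative to resting cells and was judged against a cutoff, which a compound met only if both masks exceeded 70% of resting cells.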

The mark [4] stands for this setting: agonist: CpG ODN 1826 0.5 ug/mL.

Molecules are shown by their SMILES. ± gives the standard deviation.

With `CN(C)CCC(=O)c1ccccc1`, the NF-kB reporter worked out at 0.736 ± 0.06 in test [1] (setting [4]), 0.28 ± 0.032 in test [1] (agonist: LPS 0.1 ug/mL) and 0.33 ± 0.018 in test [1] (agonist: MPLA […]). Moreover, the values for the IRF reporter in test [2] (agonist: 3'3'-cGAMP 10 ug/mL), in test [2] (agonist: LPS 0.1 ug/mL) and in test [2] (agonist: MPLA […]) were 0.155 ± 0.054, 0.134 ± 0.0059 and 0.09 ± 0.0096, respectively. In addition, the viability score in test [3] was 0.463 (inactive).

On to `C[C@@H]1CC[C@H]2[C@@H](C)C(=O)O[C@@H]3O[C@@]4(C)CC[C@@H]1[C@]32OO4`, for which the NF-kB reporter turned out to be 0.961 ± 0.086 in test [1] (setting [4]), 0.916 ± 0.052 in test [1] (agonist: LPS 0.1 ug/mL) and 1.11 ± 0.11 in test [1] (agonist: MPLA […]). The results for the IRF reporter in test [2] (agonist: 3'3'-cGAMP 10 ug/mL), in test [2] (agonist: LPS 0.1 ug/mL) and in test [2] (agonist: MPLA […]) were 1.04 ± 0.048, 1.13 ± 0.065 and 1.17 ± 0.099, respectively. For the same compound, the viability score in test [3] was 0.985 (active).

Take `COc1ccc2c(c1)[nH]c1c(C)nccc12`: the NF-kB reporter was found to be 0.6 ± 0.047 in test [1] (setting [4]), 0.885 ± 0.074 in test [1] (agonist: LPS 0.1 ug/mL) and 0.949 ± 0.09 in test [1] (agonist: MPLA […]). Further, the IRF reporter is 0.431 ± 0.019 in test [2] (agonist: 3'3'-cGAMP 10 ug/mL), 0.653 ± 0.11 in test [2] (agonist: LPS 0.1 ug/mL) and 0.594 ± 0.11 in test [2] (agonist: MPLA […]). Moreover, in test [3], the viability score was 1.03 (active).

With `CCN(CC)CCOC(=O)C(O)(c1ccccc1)c1ccccc1.Cl`, the NF-kB reporter came out at 1.16 ± 0.16 in test [1] (setting [4]), 1.04 ± 0.41 in test [1] (agonist: LPS 0.1 ug/mL) and 0.923 ± 0.066 in test [1] (agonist: MPLA […]). Moreover, the IRF reporter in test [2] (agonist: 3'3'-cGAMP 10 ug/mL) was determined as 1.38 ± 0.043; in test [2] (agonist: LPS 0.1 ug/mL), 1.03 ± 0.3; in test [2] (agonist: MPLA […]), 1.44 ± 0.11. Further, the viability score in test [3] was 0.98 (active).

As to `Cc1ccccc1C(=O)Nc1cc(Cl)c([N+](=O)[O-])cc1Cl`, the NF-kB reporter was 1.05 ± 0.061 in test [1] (setting [4]), 0.897 ± 0.078 in test [1] (agonist: LPS 0.1 ug/mL) and 0.973 ± 0.029 in test [1] (agonist: MPLA […]). For the same compound, the IRF reporter came to 0.997 ± 0.037 in test [2] (agonist: 3'3'-cGAMP 10 ug/mL), 0.996 ± 0.11 in test [2] (agonist: LPS 0.1 ug/mL) and 0.988 ± 0.21 in test [2] (agonist: MPLA […]). Further, in test [3], the viability score is 0.998 (active).

Consider `NC(=O)CN1CC(O)CC1=O` (stereo not drawn), for which the NF-kB reporter was determined as 1.04 ± 0.079 in test [1] (setting [4]), 1.04 ± 0.051 in test [1] (agonist: LPS 0.1 ug/mL) and 1 ± 0.03 in test [1] (agonist: MPLA […]). The IRF reporter worked out at 0.961 ± 0.081 in test [2] (agonist: 3'3'-cGAMP 10 ug/mL), 1.02 ± 0.082 in test [2] (agonist: LPS 0.1 ug/mL) and 0.954 ± 0.097 in test [2] (agonist: MPLA […]). The viability score in test [3] is 0.996 (active).

Consider `CC12CCC3C(CCC4CC(O)CCC43C)C1CCC2O` (stereo not drawn), for which the results for the NF-kB reporter in test [1] (setting [4]), in test [1] (agonist: LPS 0.1 ug/mL) and in test [1] (agonist: MPLA […]) were 1.23 ± 0.29, 0.968 ± 0.059 and 2.43 ± 1.5, respectively. Moreover, the IRF reporter is 0.891 ± 0.037 in test [2] (agonist: 3'3'-cGAMP 10 ug/mL), 1.13 ± 0.18 in test [2] (agonist: LPS 0.1 ug/mL) and 1.21 ± 0.14 in test [2] (agonist: MPLA […]). Moreover, the viability score in test [3] is 0.963 (active).

With `Cc1cc(OC(=O)C2CCCCC2)c2c3c(c(=O)oc2c1)CCC3`, the NF-kB reporter was found to be 0.947 ± 0.094 in test [1] (setting [4]), 1.01 ± 0.063 in test [1] (agonist: LPS 0.1 ug/mL) and 0.968 ± 0.058 in test [1] (agonist: MPLA […]). In addition, the IRF reporter was determined as 0.948 ± 0.042 in test [2] (agonist: 3'3'-cGAMP 10 ug/mL), 1.29 ± 0.13 in test [2] (agonist: LPS 0.1 ug/mL) and 1.13 ± 0.07 in test [2] (agonist: MPLA […]). In addition, the viability score in test [3] was 1.01 (active).

Regarding `COc1cc2c(c(OC)c1OC)-c1ccc(O)c(=O)cc1C(NC(C)=O)CC2` (stereo not drawn), the NF-kB reporter in test [1] (setting [4]) worked out at 2.16 ± 0.12; in test [1] (agonist: LPS 0.1 ug/mL), 1.27 ± 0.084; in test [1] (agonist: MPLA […]) it was 1.52 ± 0.16. For the same compound, the values for the IRF reporter in test [2] (agonist: 3'3'-cGAMP 10 ug/mL), in test [2] (agonist: LPS 0.1 ug/mL) and in test [2] (agonist: MPLA […]) were 0.705 ± 0.024, 1.26 ± 0.082 and 1.08 ± 0.19, respectively. Moreover, the viability score in test [3] was 0.754 (active).

Take `C#CCOc1ccc(C=C2C(=O)NC(=O)N(c3cc(OC)c(Cl)cc3OC)C2=O)cc1Cl`: the NF-kB reporter in test [1] (setting [4]) came out at 1.1 ± 0.1; in test [1] (agonist: LPS 0.1 ug/mL) it was 1 ± 0.059; in test [1] (agonist: MPLA […]), 0.899 ± 0.056. Further, the figures for the IRF reporter in test [2] (agonist: 3'3'-cGAMP 10 ug/mL), in test [2] (agonist: LPS 0.1 ug/mL) and in test [2] (agonist: MPLA […]) were 0.952 ± 0.051, 1.15 ± 0.12 and 0.887 ± 0.055, respectively. Also, the viability score in test [3] was 1.01 (active).

As for `CN1C(=O)NC(=O)C(=Cc2cc(Br)cc(Cl)c2O)C1=O`, the figures for the NF-kB reporter in test [1] (setting [4]), in test [1] (agonist: LPS 0.1 ug/mL) and in test [1] (agonist: MPLA […]) were 0.19 ± 0.019, 0.505 ± 0.026 and 1.32 ± 0.63, respectively. Further, the values for the IRF reporter in test [2] (agonist: 3'3'-cGAMP 10 ug/mL), in test [2] (agonist: LPS 0.1 ug/mL) and in test [2] (agonist: MPLA […]) were 0.537 ± 0.042, 1.11 ± 0.078 and 0.942 ± 0.079, respectively. For the same compound, the viability score in test [3] was 1.01 (active).

In the case of `COc1cc(CNCCc2c[nH]c3ccccc23)cc(OC)c1O`, the figures for the NF-kB reporter in test [1] (setting [4]), in test [1] (agonist: LPS 0.1 ug/mL) and in test [1] (agonist: MPLA […]) were 0.642 ± 0.052, 0.811 ± 0.12 and 1.04 ± 0.096, respectively. In addition, the IRF reporter in test [2] (agonist: 3'3'-cGAMP 10 ug/mL) was 0.93 ± 0.043; in test [2] (agonist: LPS 0.1 ug/mL) it was 1.44 ± 0.11; in test [2] (agonist: MPLA […]) it was 1.56 ± 0.15. Besides, the viability score in test [3] was 1 (active).

As for `CN1C(=O)COc2c(C(=O)NC3CN4CCC3CC4)cc(Cl)cc21.Cl` (stereo not drawn), the NF-kB reporter in test [1] (setting [4]) turned out to be 0.661 ± 0.054; in test [1] (agonist: LPS 0.1 ug/mL), 0.831 ± 0.09; in test [1] (agonist: MPLA […]), 1.08 ± 0.089. The values for the IRF reporter in test [2] (agonist: 3'3'-cGAMP 10 ug/mL), in test [2] (agonist: LPS 0.1 ug/mL) and in test [2] (agonist: MPLA […]) were 0.997 ± 0.046, 1.42 ± 0.26 and 1.71 ± 0.51, respectively. For the same compound, the viability score in test [3] was 0.94 (active).

Take `COc1ccc(CN2CCNCC2)c(OC)c1OC.Cl.Cl`: the NF-kB reporter was determined as 1.26 ± 0.18 in test [1] (setting [4]), 1.06 ± 0.16 in test [1] (agonist: LPS 0.1 ug/mL) and 1.45 ± 0.53 in test [1] (agonist: MPLA […]). Besides, the IRF reporter was found to be 0.921 ± 0.042 in test [2] (agonist: 3'3'-cGAMP 10 ug/mL), 1.29 ± 0.28 in test [2] (agonist: LPS 0.1 ug/mL) and 1.27 ± 0.13 in test [2] (agonist: MPLA […]). Further, the viability score in test [3] is 0.989 (active).
